Results filed as inconclusive are left out. Activity calls are given as the source filed them. Unless noted, calls come from the whole dose curve; as a rule, active = well fitted curve in the direction sought with a large enough effect in the repeat runs; inconclusive = weak or mixed curves; inactive = no such curve, though single readings can be large; an effect the other way counts as inactive or inconclusive.
How the values were obtained:
[1] = qHTS assay to identify small molecule antagonists of the estrogen receptor alpha (ER-alpha) signaling pathway using the BG1 cell line in the presence of 0.1 nM 17-beta-estradiol - cell viability counter screen (AID 1259241); note: nearly all actives have a fitted effect of over 40% in size
How it was run: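 Estradiol-stimulated (0.1 nM) VM7Luc4E2 cells exposed to compounds 22 hr; viability measured by fluorescence of cleaved CellTiter-Fluor substrate after 30 min.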

[2] = qHTS assay to identify small molecule antagonists of the androgen receptor (AR) signaling pathway using the MDA cell line in the presence of 0.5 nM R1881 - cell viability counter screen (AID 1259242); note: nearly all actives have a fitted effect of over 45% in size
How it was run: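 Live-cell protease activity was measured by CellTiter-Fluor fluorescence after 30 min. Before that, MDA-kb2 MMTV-luciferase cells had 16 hr at 37C without CO2, exposed to test compounds and 0.5 nM R1881 final.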

[3] = qHTS assay to identify small molecule phospholipidosis (PLD) inducers (AID 1259344; active = well fitted curve in the direction sought with a large enough effect; an effect the other way counts as inactive or inconclusive)
How it was run: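 Accumulated phospholipid, stained red by LipidTOX during 24 h compound treatment of HepG2 cells at 37 C, is quantified from images as pit number and intensity, normalised per cell using Hoechst-stained nuclei.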

[4] = qHTS assay to identify small molecule HDAC inhibitors (AID 1259364); note: nearly all actives have a fitted effect of over 45% in size; note: potency is the fitted concentration of half-maximal effect
How it was run: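 Luminescence read after 30 min room-temperature HDAC-Glo incubation measures cellular class I/II HDAC activity. Compounds were applied for 2 hr at 37 C to HCT-116 wild-type cells seeded the day before.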

[5] = qHTS assay to identify small molecule agonists of the sonic hedgehog signaling (Shh) pathway - cell viability counter screen (AID 1259366); note: nearly all actives have a fitted effect of over 50% in size
How it was run: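 Same-well cytotoxicity read. Gli1-Luc reporter 3T3 cells; compounds 24hr, 37C/5% CO2; CellTiter-Fluor fluorescence.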

[6] = qHTS assay to identify small molecule antagonists of the sonic hedgehog signaling (Shh) pathway - cell viability counter screen (AID 1259367); note: nearly all actives have a fitted effect of over 55% in size
How it was run: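 CellTiter-Fluor signal in conditioned medium-stimulated 3T3 Gli1-Luc cells, 23 hr compound exposure, 37C.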

[7] = qHTS assay to identify small molecule agonists of the sonic hedgehog signaling (Shh) pathway (AID 1259368; calls by dose curve;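 note: NIH/3T3-derived 3T3Gli1-Luc cells carrying a stable Gli1-driven firefly luciferase reporter; series mostly up to about 92 µM; nearly all actives have a fitted effect of over 15% in size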)
How it was run: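 Luminescence was read after 30 min at room temperature with luciferase reagent. Before that, 3T3Gli1-Luc cells (NIH/3T3 clone, stable Gli1-Luc reporter; 2,000/well) were exposed to compounds for 24 hr at 37C, 5% CO2, compounds being added 4 hr post-plating.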

[8] = target: Estrogen receptor beta (Homo sapiens) (UniProt Q92731); test: qHTS assay to identify small molecule agonists of the estrogen receptor beta (ER-beta) signaling pathway (AID 1259377; active = well fitted activation curve with a large enough effect in the signal ratio in the repeat runs, not every such curve was filed as active; the % refers to the signal ratio)
Sequence of Estrogen receptor beta (Homo sapiens) (Q92731 whole entry, looked up): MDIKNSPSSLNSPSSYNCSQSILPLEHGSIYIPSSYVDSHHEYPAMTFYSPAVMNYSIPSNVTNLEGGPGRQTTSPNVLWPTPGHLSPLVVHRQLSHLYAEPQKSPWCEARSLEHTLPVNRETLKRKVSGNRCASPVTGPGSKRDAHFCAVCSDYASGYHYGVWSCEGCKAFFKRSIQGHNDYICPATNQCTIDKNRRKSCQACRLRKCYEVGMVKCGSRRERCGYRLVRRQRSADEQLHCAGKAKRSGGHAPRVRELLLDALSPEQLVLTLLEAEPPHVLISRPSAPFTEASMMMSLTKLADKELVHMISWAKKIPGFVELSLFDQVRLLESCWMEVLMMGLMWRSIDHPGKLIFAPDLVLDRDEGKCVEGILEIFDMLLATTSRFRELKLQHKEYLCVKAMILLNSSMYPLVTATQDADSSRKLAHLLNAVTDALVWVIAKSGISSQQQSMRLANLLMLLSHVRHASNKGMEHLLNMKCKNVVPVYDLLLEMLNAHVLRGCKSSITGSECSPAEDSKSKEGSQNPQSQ
How it was run: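 Read-out: beta-lactamase FRET fluorescence. Cell line: ER-beta-UAS-bla HEK293T in 2% charcoal-stripped FBS. Exposure: 16 hr at 37C. Substrate step: 2 h at room temperature.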

[9] = qHTS assay to identify small molecule agonists of the androgen receptor (AR) signaling pathway in the presence of an antagonist - cell viability counter screen (AID 1259379);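 note: MDA-kb2 human breast cancer cells carrying an MMTV luciferase reporter; series mostly up to about 92 µM; nearly all actives have a fitted effect of over 25% in size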
How it was run: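 Cytotoxicity counter-screen run in the same wells as the nilutamide-challenged (3.0 µM final) AR agonist assay in MDA-kb2 cells. Compounds tested at 15 concentrations for 16 h, 37 °C without CO2; CellTiter-Fluor fluorescence read.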

[10] = qHTS assay to identify small molecule agonists of the estrogen receptor beta (ER-beta) signaling pathway - cell viability counter screen (AID 1259380); note: nearly all actives have a fitted effect of over 30% in size
How it was run: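 Cell viability counter screen: CellTiter-Glo luminescence (30 min, room temperature) measured in the same wells as the beta-lactamase readout, after 16 hr compound exposure at 37C of ER-beta-bla HEK293T cells in 2% charcoal-stripped FBS medium.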

[11] = qHTS assay to identify small molecule antagonists of the estrogen receptor beta (ER-beta) signaling pathway - cell viability counter screen (AID 1259382);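 note: HEK293T cells carrying ER-beta-UAS-bla reporter stimulated with estradiol; series mostly up to about 92 µM; nearly all actives have a fitted effect of over 55% in size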
How it was run: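 Cytotoxicity was measured in the same wells by CellTiter-Glo luminescence after 30 min at room temperature. Cells were ER-beta-bla HEK293T in charcoal-stripped serum, given compound together with 1 nM E2 and incubated 16 h at 37C.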

[12] = qHTS assay to identify small molecule HDAC inhibitors - cell viability counter screen (AID 1259365); note: series mostly up to about 92 µM; nearly all actives have a fitted effect of over 50% in size
How it was run: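 After overnight seeding at 1,500 cells per well, wild-type HCT-116 cultures took up compounds in DMSO for 2hr at 37 C. Viable cell content came from luminescence with CellTiter-Glo.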

[13] = qHTS assay to identify small molecule antagonists of the sonic hedgehog signaling (Shh) pathway (AID 1259369; calls by dose curve; note: nearly all actives have a fitted effect of over 45% in size)
How it was run: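 Antagonist mode: compound added to 3T3 Gli1-Luc cells followed by conditioned-medium stimulation, 24 h at 37 C, 5% CO2. Inhibition taken as loss of Gli1-driven luciferase luminescence.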

[14] = qHTS assay to identify small molecule agonists or antagonists of the thyroid stimulating hormone receptor (TSHR) signaling pathway - wild type cell line counter screen (AID 1259384; calls by dose curve)
How it was run: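 Counter screen in untransfected Hek293: compounds (15-point titration, triplicate) plus phosphodiesterase inhibitor Ro20-1724 added after 18 h plating; 30 min RT. Intracellular cAMP via competitive d2/cryptate immunoassay, 1 h incubation.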

[15] = target: Thyrotropin receptor (Homo sapiens) (UniProt P16473); test: qHTS assay to identify small molecule antagonists of the thyroid stimulating hormone receptor (TSHR) signaling pathway (AID 1259385; calls by dose curve; note: nearly all actives have a fitted effect of over 20% in size)
Sequence of Thyrotropin receptor (Homo sapiens) (P16473 whole entry, looked up): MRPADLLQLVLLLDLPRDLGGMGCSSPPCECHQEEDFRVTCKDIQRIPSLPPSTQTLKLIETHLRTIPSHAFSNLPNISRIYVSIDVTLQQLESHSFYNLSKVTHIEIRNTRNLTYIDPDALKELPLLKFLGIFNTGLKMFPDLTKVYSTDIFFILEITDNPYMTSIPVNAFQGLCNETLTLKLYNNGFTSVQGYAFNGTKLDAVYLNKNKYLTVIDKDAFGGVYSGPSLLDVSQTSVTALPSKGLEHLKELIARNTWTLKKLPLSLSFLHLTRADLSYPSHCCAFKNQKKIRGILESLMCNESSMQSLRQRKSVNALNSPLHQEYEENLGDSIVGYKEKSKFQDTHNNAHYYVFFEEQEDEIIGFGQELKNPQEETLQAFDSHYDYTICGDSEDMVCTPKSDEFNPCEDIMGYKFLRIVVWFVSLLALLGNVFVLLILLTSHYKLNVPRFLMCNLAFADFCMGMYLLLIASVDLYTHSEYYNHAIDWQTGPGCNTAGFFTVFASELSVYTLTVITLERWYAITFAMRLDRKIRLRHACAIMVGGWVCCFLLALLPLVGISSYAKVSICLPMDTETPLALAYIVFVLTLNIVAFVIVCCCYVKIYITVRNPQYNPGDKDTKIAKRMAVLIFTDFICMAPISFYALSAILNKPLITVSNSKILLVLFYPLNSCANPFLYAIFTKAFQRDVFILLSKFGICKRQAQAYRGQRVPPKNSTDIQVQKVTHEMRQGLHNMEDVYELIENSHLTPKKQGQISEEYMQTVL
How it was run: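 Antagonist mode: compound-treated TSHR-expressing HEK293 cells were stimulated with 1.5 ng/mL TSH (final) in presence of Ro20-1724 for 30 min at RT. HTRF cAMP detection after 1 h; each compound tested at 15 concentrations, triplicate.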

[16] = target: Estrogen receptor (Homo sapiens) (UniProt P03372); test: qHTS assay to identify small molecule antagonists of the estrogen receptor alpha (ER-alpha) signaling pathway using the BG1 cell line in the presence of 0.1 nM 17-beta-estradiol (AID 1259244); note: nearly all actives have a fitted effect of over 50% in size
Sequence of Estrogen receptor (Homo sapiens) (P03372 whole entry, looked up): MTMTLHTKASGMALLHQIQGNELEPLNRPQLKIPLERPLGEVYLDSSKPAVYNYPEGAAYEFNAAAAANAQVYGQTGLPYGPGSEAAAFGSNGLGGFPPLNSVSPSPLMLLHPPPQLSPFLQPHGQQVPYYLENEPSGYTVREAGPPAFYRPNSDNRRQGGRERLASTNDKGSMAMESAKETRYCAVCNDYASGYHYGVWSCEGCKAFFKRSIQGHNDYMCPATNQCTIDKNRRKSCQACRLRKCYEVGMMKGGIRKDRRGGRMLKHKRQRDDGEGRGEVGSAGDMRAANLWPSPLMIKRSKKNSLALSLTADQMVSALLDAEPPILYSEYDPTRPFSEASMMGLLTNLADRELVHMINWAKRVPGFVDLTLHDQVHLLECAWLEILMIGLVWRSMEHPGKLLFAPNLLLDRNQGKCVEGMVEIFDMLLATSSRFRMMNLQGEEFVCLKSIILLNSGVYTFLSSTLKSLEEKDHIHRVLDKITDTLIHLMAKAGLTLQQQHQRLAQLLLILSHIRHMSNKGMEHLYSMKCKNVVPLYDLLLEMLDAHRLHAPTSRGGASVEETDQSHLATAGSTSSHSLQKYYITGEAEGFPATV
How it was run: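 Luciferase luminescence (ONE-Glo, 30 min at room temperature) was read after 22 hr at 37C exposure to compounds plus 17beta-estradiol at 0.1 nM final. Cells were VM7Luc4E2 with endogenous ER-alpha and an ERE-driven luciferase, pre-cultured 5 days in hormone-depleted medium.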

[17] = target: Estrogen receptor (Homo sapiens) (UniProt P03372); test: qHTS assay to identify small molecule agonists of the estrogen receptor alpha (ER-alpha) signaling pathway in the presence of an antagonist (AID 1259383; calls by dose curve; note: top concentration of the series differs between compounds; nearly all actives have a fitted effect of over 15% in size)
How it was run: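 Agonist-mode confirmation run in the presence of 10.0nM (final) ICI-182,780 antagonist. The reporter was ERE-driven luciferase in VM7Luc4E2 cells, grown in charcoal-stripped serum. Cells were exposed to 15-concentration compound series for 22hr, then ONE-Glo luminescence was read.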

[18] = target: Androgen receptor (Homo sapiens) (UniProt P10275); test: qHTS assay to identify small molecule agonists of the androgen receptor (AR) signaling pathway in the presence of an antagonist (AID 1259381; calls by dose curve; note: nearly all actives have a fitted effect of over 15% in size)
Sequence of Androgen receptor (Homo sapiens) (P10275 whole entry, looked up): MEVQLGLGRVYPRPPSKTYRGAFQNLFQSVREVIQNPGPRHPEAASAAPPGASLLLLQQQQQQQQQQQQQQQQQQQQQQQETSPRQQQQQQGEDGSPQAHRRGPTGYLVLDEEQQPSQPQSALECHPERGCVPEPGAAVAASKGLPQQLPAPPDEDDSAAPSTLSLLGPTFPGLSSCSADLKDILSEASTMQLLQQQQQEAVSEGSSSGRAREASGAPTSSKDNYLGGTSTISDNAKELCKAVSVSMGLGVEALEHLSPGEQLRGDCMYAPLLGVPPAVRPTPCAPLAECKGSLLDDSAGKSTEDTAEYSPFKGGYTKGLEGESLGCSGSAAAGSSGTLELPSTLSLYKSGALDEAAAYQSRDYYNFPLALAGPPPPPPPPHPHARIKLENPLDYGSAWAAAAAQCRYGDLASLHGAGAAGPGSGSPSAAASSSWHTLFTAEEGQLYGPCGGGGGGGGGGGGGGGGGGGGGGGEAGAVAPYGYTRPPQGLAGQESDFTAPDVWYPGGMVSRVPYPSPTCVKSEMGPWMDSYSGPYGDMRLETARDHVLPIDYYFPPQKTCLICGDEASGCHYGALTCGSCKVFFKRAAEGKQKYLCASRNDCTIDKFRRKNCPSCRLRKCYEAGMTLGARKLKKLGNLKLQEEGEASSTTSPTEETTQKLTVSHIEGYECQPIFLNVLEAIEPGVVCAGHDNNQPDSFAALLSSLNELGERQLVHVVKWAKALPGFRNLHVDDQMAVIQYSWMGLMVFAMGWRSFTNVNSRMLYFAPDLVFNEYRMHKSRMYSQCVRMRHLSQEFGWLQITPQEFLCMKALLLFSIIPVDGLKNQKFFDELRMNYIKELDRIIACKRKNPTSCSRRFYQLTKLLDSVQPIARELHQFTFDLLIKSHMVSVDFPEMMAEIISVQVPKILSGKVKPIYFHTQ
How it was run: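 Agonist-mode confirmation run against 3.0 uM final nilutamide: compounds titrated at 15 concentrations onto MDA-kb2 MMTV-luciferase reporter cells. Luminescence measured with ONE-Glo following 16 hr incubation, 37C, 0% CO2.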

[19] = target: Estrogen receptor beta (Homo sapiens) (UniProt Q92731); test: qHTS assay to identify small molecule antagonists of the estrogen receptor beta (ER-beta) signaling pathway (AID 1259378; active = well fitted inhibition curve with a large enough effect in the signal ratio in the repeat runs, not every such curve was filed as active; the % refers to the signal ratio)
How it was run: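 Antagonist mode: compounds added to beta-lactamase reporter HEK293T ER-beta-UAS cells stimulated with E2 (1nM final), 16 hr at 37C. LiveBLAzer B/G FRET substrate, 2 hours room temperature, fluorescence read-out.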

Measured: Potency

CC(C)Cc1ccc(CC(=O)O)cc1
not listed: [12] | [13] | [14] | [15] | [16] | [17] | [18] | [19]
inactive: all other assays above

COc1ccc(CCN(C)CCCN2CCc3cc(OC)c(OC)cc3CC2=O)cc1OC
inactive: [1] | [2] | [3] | [4] | [12] | [7] | [9] | [10] | [11]

c1ccc(CCCc2ccncc2)cc1
active: [4] 27.3 µM
not listed: [3] | [16] | [17] | [18] | [19]
inactive: all other assays above

FC(F)(F)C(F)(F)C(F)(F)C(F)(F)CCI
not listed: [3] | [8] | [12] | [18] | [19]
inactive: all other assays above

CCN(CC)c1cccc(O)c1
not listed: [3] | [8] | [15] | [16] | [19]
inactive: all other assays above

CC(C)OC(=O)c1ccccc1C(=O)OC(C)C
not listed: [3] | [7] | [8] | [12] | [18] | [19]
inactive: all other assays above

COc1ccc(/C=C/C(=O)c2ccc(OC)cc2OC)cc1
inactive: [1] | [2] | [3] | [12] | [5] | [6] | [7] | [9] | [14] | [15]

c1ccc(CNc2ncnc3c2ncn3C2CCCCO2)cc1 (centres undefined)
inactive: [1] | [2] | [16] | [12] | [5] | [6] | [13] | [10] | [11]

O=C1OC(=O)c2c(Br)c(Br)c(Br)c(Br)c21
not listed: [3] | [10] | [16] | [17] | [18]
inactive: all other assays above

CCOc1ncc(F)c(=O)[nH]1
not listed: [3] | [7] | [11] | [12] | [18]
inactive: all other assays above

CC(C)CC(O)CC(C)C
not listed: [3] | [5] | [7] | [8] | [11] | [12] | [18] | [19]
inactive: all other assays above

Cc1ccc2nc(N)[nH]c(=O)c2c1Sc1ccncc1
inactive: [1] | [2] | [3] | [4] | [12] | [5] | [6] | [8] | [9] | [11]

Cc1cccc(C)c1NC(=O)c1cc(S(N)(=O)=O)c(Cl)cc1O
not listed: [16] | [17] | [18]
inactive: all other assays above

— PubChem BioAssay (Tox21)
